From PubChem BioAssay (NCATS)
Results filed as inconclusive are left out. Values without a mark were called inactive. The source made the active and inactive calls. Calls come from the whole dose curve; as a rule, active = well fitted cell-killing curve with a large enough effect; inconclusive = small, poorly fitted or top-dose-only effect; inactive = flat fitted curve, though single readings scatter.

Experiment: Cell Viability - LYMP2-013 (AID 970); note: nearly all actives have a fitted effect of over 55% in size;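 for activity change, negative = cytotoxic: 0% = DMSO only and full inhibition = tetraoctylammonium bromide control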
Details: LYMP2-013 lymphoblastoid cells viability; series mostly up to 92.2 µM; activity change, negative = cytotoxic: at the top concentration
From the text: NIH Chemical Genomics Center [NCGC]
NIH Molecular Libraries Screening Centers Network [MLSCN]
National Institutes of Environmental Health Sciences [NIEHS]
National Toxicology Program [NTP]
We have developed a 1536-well cell-based assay for quantitative high throughput screening (qHTS) against a number of cell lines to determine in vitro cytotoxicity of small molecules. This particular assay uses a human lymphoblastoid cell line (LYMP2-013) purchased from Coriell Institute for Medical Research.
NCGC Assay Protocol Summary:
The CellTiter-Glo luminescent cell viability assay (Promega) is a homogeneous method to measure the number of viable cells in culture. The end point readout of this assay is based on quantitation of intracellular ATP, an indicator of metabolic activity, using the luciferase reaction. Luciferase catalyzes the oxidation of beetle Luciferin to oxyluciferin and light in the presence of ATP. The luminescent signal is proportional to amount of ATP present.
Using the CellTiter-Glo luminescent cell viability assay, the amount of cellular ATP was measured in the lymphoblastoid cell line with complete culture medium following compound treatment for 24 hours. The assay was performed in opaque white Kalypsys 1536-well plates. In the screen, tetraoctylammonium bromide was used as positive control. Library compounds were measured for their ability to cause acute toxicity in the cell line, as reflected by a decrease in intracellular ATP levels, in a concentration-dependent manner. […] AC50 values were determined from concentration-response data modeled with the standard Hill equation.
qHTS protocol for CellTiter Glo lymphoblastoid cellular assay
[Step] [Parameter] [Value] [Description]
1. Reagent; 5 uL; 2500 lymphoblastoid cells/well
2. Time; 5 hr; 37 C incubation
4. Controls; 23 nL; Tetraoctylammonium bromide 6.4pM to 92 uM
5. Time; 24 hr; 37 C incubation
6. Reagent; 5 uL; CellTiter Glo reagent
7. Time; 30 min; Room Temperature
8. Detection; Luminescence; Viewlux plate reader
Keywords: cell viability, cytotoxicity, lymphoblastoid cell line, luminescence, NTPHTS, NTPHTS_NCGC, NIEHS, DSSTox, MLSMR, MLSCN, NIH Roadmap, qHTS, NCGC
Potency is the fitted concentration of half-maximal effect.

Row | Structure (SMILES) | Potency | activity change, negative = cytotoxic [%]
1 | COc1cccc2c1C(=O)c1c(O)c3c(c(O)c1C2=O)C[C@@](O)(C(=O)CO)C[C@@H]3O[C@H]1C[C@H](N)[C@H](O)[C@H](C)O1 | 1 µM (active) | 
2 | NC(=NCCCCCCN=C(N)/N=C(\N)Nc1ccc(Cl)cc1)/N=C(\N)Nc1ccc(Cl)cc1 | 39.8 µM (active) | 
3 | CC(=O)Oc1ccc(C(c2ccc(OC(C)=O)cc2)c2ccccn2)cc1 |  | -8.93
4 | CC/C(=C(/CC)c1ccc(O)cc1)c1ccc(O)cc1 |  | -19.7
5 | CC(=O)O[C@]1(C(C)=O)CC[C@H]2[C@@H]3C[C@H](C)C4=CC(=O)CC[C@]4(C)[C@H]3CC[C@@]21C | 31.6 µM (active) | 
6 | C[C@]12CC[C@@H]3c4ccc(O)cc4CC[C@H]3[C@@H]1CC[C@@H]2O |  | -15.2
7 | CN(C)/N=N/c1nc[nH]c1C(N)=O |  | -3
8 | CCCCCCc1ccc(O)cc1O |  | 2.69
9 | Oc1c(Cl)cc(Cl)cc1Sc1cc(Cl)cc(Cl)c1O | 50.1 µM (active) | 
10 | O=c1ccc2ccccc2o1 |  | -4.45
11 | C=C(CC)C(=O)c1ccc(OCC(=O)O)c(Cl)c1Cl | 50.1 µM (active) | 
12 | C=CCc1ccc(O)c(OC)c1 |  | -6.15
13 | O=C(O)CCCCC(=O)O |  | -0.288
14 | O=C1OC(c2ccc(O)cc2)(c2ccc(O)cc2)c2ccccc21 |  | -7.54
15 | CC(O)C(=O)O (centres undefined) |  | -4.67
16 | COC1=CC(=O)C[C@@H](C)[C@]12Oc1c(Cl)c(OC)cc(OC)c1C2=O |  | -9.49
17 | COc1cccc2c1C(=O)c1c(O)c3c(c(O)c1C2=O)C[C@@](O)(C(C)=O)C[C@@H]3O[C@H]1C[C@H](N)[C@H](O)[C@H](C)O1 | 2 µM (active) | 
18 | CC(C)(C)CC(C)(C)c1ccc(OCCOCC[N+](C)(C)Cc2ccccc2)cc1 | 25.1 µM (active) | 
19 | Nc1ccc(C(=O)O)cc1 |  | -5.21
